This passage reports inhibition results from PubChem BioAssay AID488890 (Southern Research Specialized Biocontainment Screening …, 2010).

Out of some 320,000 compounds screened, about 1,300 (0.41%) were called active. About 3% were inconclusive and are not listed. The rule behind the calls is not given here. A selection follows. Potency and affinity values are given separately.

This experiment in a line: growth inhibition of non-replicating M. tuberculosis (AID 488890).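 Note: plate controls were DMSO cells for no effect and high antibiotic wells for full effect.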 The note with it: Mycobacterium tuberculosis non-replicating, at 25 µM, stronger effect = higher value.
One may read the inhibition as the drop in the measured response relative to a control, in per cent. Take `CCCn1c(C(C)Nc2nc(-c3ccc(C)cc3)cs2)nc2cc(Cl)c(Cl)cc21` (stereo unspecified): the inhibition turned out to be 17.9%.

As to `COc1ccccc1NC(=O)Cn1cnc2sc(C(=O)Nc3cc(OC)c(OC)c(OC)c3)c(C)c2c1=O`, the inhibition was -13%. Turning to `Cc1ccc(NC(=S)N2CCC(NC(=O)C3CCCCC3)CC2)cc1C`, the inhibition was -8.16%.

As to `Cc1nn(CC(=O)NCc2cc3ccccc3[nH]2)c(C)c1[N+](=O)[O-]`, the inhibition was -11.5%. Consider `O=C(CNC(=O)c1ccco1)OCc1ccc(C(=O)c2ccccc2)cc1`, for which the inhibition amounted to 74.7%.

As for `O=C(Nc1ccc(OC(=O)c2ccco2)cc1)c1ccco1`, the inhibition was 53.6%. For `O=C(CNC(=O)c1ccco1)NCC(=O)OCc1ccc(C(=O)Oc2ccc(Cl)cc2)cc1`, the inhibition came to 5.36%. Next, `COC(=O)c1ccc(NC(=O)c2ccc(NC(=O)c3ccco3)cc2)cc1`: 9.4%; `O=C(CCN1C(=O)/C(=C\c2ccccc2)SC1=S)NNC(=O)c1ccccc1O`: -13.1%.

As for `CN(C)CCCNC1CS(=O)(=O)CC1O` (stereo unspecified), the inhibition is -14.7%. As to `CCOC(=O)C1=C(C)NC2=C(C(=O)CC(C)(C)C2)C1c1ccc2c(c1)CCCN2C` (stereo unspecified), the inhibition turned out to be 58.9%.

As to `COCCN1C(=O)/C(=C/c2c(OC)cc(OC)cc2OC)C(=O)N(c2ccccc2)C1=O`, the inhibition is 2.58%.

As for `Cc1cccc(NC(=O)CC(=O)Nc2cccc(C)c2)c1`, the inhibition worked out at 17.8%. As to `CCOC(=O)c1c(NC(C)=O)sc2c(OC)c(Br)ccc12`, the inhibition was determined as 3.98%. In the case of `CCOC(=O)c1c(NC(C)=O)sc2c(O)c(Br)ccc12` it was 33.9%. Consider `Cc1onc(-c2c(F)cccc2Cl)c1C(=O)N(Cc1ccccc1)C(C)C`, for which the inhibition was 7.25%. Next, `CC1CC(C)CN(S(=O)(=O)c2ccc3oc(=O)ccc3c2)C1` (stereo unspecified): -8.91%; `COC(=O)c1ccccc1NC(=O)CCCn1nc([N+](=O)[O-])cc1C`: 1.55%. As for `CC1CCC(NC(=O)c2cc3ccccc3cc2O)CC1` (stereo unspecified), the inhibition is 38.1%. `CC(C)OC(=O)c1cccc2c1C(=O)c1ccccc1-2`: the inhibition came to 1.02%. With `COC(=O)c1cc2c(C)c(C)c3ccccn3c-2c1C(=O)OC`, the inhibition was determined as 2.38%. `Cc1cc(C(=O)CCC(=O)Nc2ncccc2C)c(C)s1`: the inhibition was found to be 25.8%. In the case of `CS(=O)(=O)N1CCc2cc(S(=O)(=O)Nc3ccc4c(c3)OCCO4)ccc21` it was 5.57%.

For `CCn1nnc(NC(=O)COc2ccc([N+](=O)[O-])cc2)n1`, the inhibition is 15.6%. Regarding `CCOc1ccc(C(=O)Nc2nnn(CC)n2)cc1`, the inhibition was -19.1%. Turning to `Cc1cccc(OCC(=O)Nc2nnn(C)n2)c1C`, the inhibition came to 7.29%. In the case of `Cc1ccc(OCC(=O)Nc2nnn(C)n2)c(C)c1` it was -10.8%; in that of `NC(N)=NS(=O)(=O)c1ccc(NC(=S)NC(=O)c2ccc(Br)cc2)cc1`, 2.25%.

On to `CN(C)CCC#CC1(O)c2ccccc2-c2ccccc21`, for which the inhibition is -5.2%. On to `CCc1ccc(CNC(=O)c2ccc3nc(C4CCCCC4)oc3c2)nc1`, for which the inhibition was determined as 56.5%. Take `O=C1c2ccccc2C(=O)N1CC#CCN1CCN(C(c2ccccc2)c2ccccc2)CC1`: the inhibition is -1.98%. As for `c1ccc(-c2noc(CC3CCCCC3)n2)cc1`, the inhibition worked out at 69.6%.

Take `c1ccc(Cc2nc(-c3ccccn3)no2)cc1`: the inhibition stood at 16.8%.

Consider `c1ccc(CCc2nc(-c3cccnc3)no2)cc1`, for which the inhibition was determined as 20%. Turning to `c1ccc(-c2noc(C3CCCCC3)n2)nc1`, the inhibition is 18.3%. Consider `CC(=O)CC1=NC(C)(C)Cc2ccccc21`, for which the inhibition was 0.57%. For `c1ccc(CNc2ccc3ccccc3n2)nc1`, the inhibition came to 21.1%.

Take `COc1cc2c(cc1NC(=O)COC(=O)C1CC(=O)N(Cc3ccco3)C1)oc1ccccc12` (stereo unspecified): the inhibition was found to be 6.37%. Regarding `Cc1ccc(-n2c(-c3ccncc3)nnc2-c2cccs2)cc1`, the inhibition is -0.27%. On to `O=C(c1ccc([N+](=O)[O-])s1)N1CCN(c2ccccc2)CC1`, for which the inhibition was -13.2%. As for `COc1ccccc1N1CCN(C(=O)c2ccc(Br)s2)CC1`, the inhibition came out at 70.2%. In the case of `O=C(c1cccc([N+](=O)[O-])c1)N1CCN(c2cccc(Cl)c2)CC1` it was 38.1%. For `COc1ccccc1N1CCN(C(=O)c2cc(C(=O)N3CCN(c4ccccc4OC)CC3)cc([N+](=O)[O-])c2)CC1`, the inhibition was 12.5%. Take `NC(=O)CCn1ccc2ccccc21`: the inhibition was determined as 2.82%.

`Cc1cc(C)n(C(=O)c2ccc(C)c(S(=O)(=O)N3CCCCC3)c2)n1`: the inhibition was -9.14%. On to `Cc1ccc(C(C)C)cc1OCC(=O)NNC(=O)Nc1ccccc1`, for which the inhibition is -5.51%. Regarding `Cc1cc(NC(=O)c2ccccc2C)ccc1NC(=O)c1ccccc1Cl`, the inhibition was -10.5%. As for `Cc1c(Cl)cccc1NC(=O)CCC(=O)NNC(=O)c1ccccc1Cl`, the inhibition is 3.92%. For `Cc1c(Cl)cccc1NC(=O)CNC(=O)c1ccccc1F`, the inhibition turned out to be 17.3%. Next, `COc1ccc(C(=O)NNC(=O)C(=O)Nc2ccc(C)c(Cl)c2)cc1`: 73%; `Cc1ccc(S(=O)(=O)NCC(=O)NCC(=O)OCc2c(F)cccc2Cl)cc1`: -16.7%.

As for `COC(=O)c1c(NC(=O)c2cccc([N+](=O)[O-])c2)sc(C(N)=O)c1C`, the inhibition is 51.4%. With `COc1cc(/C=N/NC(=O)c2ccc(N)cc2)ccc1OC(=O)c1cccc(C)c1`, the inhibition was determined as 35.7%. In the case of `CCN(C(=O)COC(=O)c1cc2ccccc2cc1O)C1CCS(=O)(=O)C1` (stereo unspecified) it was 9.53%; in that of `CC(C)CC(NC(N)=O)C(=O)Nc1ccc(Cl)c(Cl)c1` (stereo unspecified), 13.8%; in that of `CCNC(=O)/N=C1/NC(=O)C(C(C)C)O1` (stereo unspecified), 0.48%.

On to `CC(C)(C)NC(=O)Cn1cc(C(=O)c2ccccc2F)c2ccccc21`, for which the inhibition was determined as 0.38%. `CCCCOc1ccc(-c2nc(/C=N/c3nccs3)c(O)o2)cc1`: the inhibition is 62.2%. In the case of `CN=Cc1nc(-c2ccccc2)oc1O`, the inhibition amounted to 10.9%. As to `O=C(O)CN(Cc1ccccc1)S(=O)(=O)c1ccc2c(c1)OCCO2`, the inhibition is -8.61%. Consider `CC1CN(C(=O)c2ccc(COc3ccc(C(C)C)cc3)o2)CC(C)O1` (stereo unspecified), for which the inhibition amounted to 54.3%.

Consider `COc1ccc(NC(C)=O)cc1NC(=O)CSc1nnc(-c2ccc(F)cc2)n1N`, for which the inhibition was -6.88%. As to `O=[N+]([O-])c1ccc(NC(=S)N2CCc3ccccc3C2)cc1`, the inhibition was -1.08%.

For the compound `CC[n+]1c(/C=C(\C)SC)sc2ccccc21`, the inhibition came to 0.12%.

Regarding `CC[n+]1c(/C=C(/C)SC)sc2ccccc21`, the inhibition came to 67%. As to `CCn1c(N2CCN(C(=S)NCCc3ccccc3)CC2)nc2ccccc21`, the inhibition came to 63.9%. For the compound `Cc1[nH]c2ccc(OC(F)(F)F)cc2c1CCNCc1cccc([N+](=O)[O-])c1`, the inhibition was 77.6%. On to `COc1ccc2[nH]c(C)c(CCNCc3cn(C)c4ccccc34)c2c1`, for which the inhibition amounted to 60.3%. Consider `CC1=C(CCN2CCN(C(C)C)C(CCO)C2)C(C)(C)CCC1` (stereo unspecified), for which the inhibition was 12.7%. Regarding `CC1=C(CCN2CCN(C3CCCC3)C(CCO)C2)C(C)(C)CCC1` (stereo unspecified), the inhibition is 54.5%. On to `CCOc1ccccc1NC(=S)N1CCC(c2nc3ccccc3o2)CC1`, for which the inhibition came out at 29.4%. In the case of `COc1ccc(NC(=O)Cn2nnc(C(=O)NCc3ccco3)c2N)cc1`, the inhibition was -3.46%. Next, `CCCC1(CCC)NC(=O)NC1=O`: 36.8%; `O=C(CCc1ccccc1)NCc1ccncc1`: 7.15%. For `Cc1nc(Nc2ccc(S(N)(=O)=O)cc2)oc1C`, the inhibition was determined as 71.4%. With `CSc1ccc(C(=O)C2CCCN(C(=O)c3ccc4c(c3)OCO4)C2)cc1` (stereo unspecified), the inhibition is 71.2%. Next, `CSc1ccc(C(=O)C2CCCN(C(=O)c3nonc3C)C2)cc1` (stereo unspecified): 62.8%. In the case of `C=CCN(CC=C)C(=O)C1CC(=O)N(c2ccc(Br)cc2)C1` (stereo unspecified) it was 0.89%; in that of `O=c1cc(NS(=O)(=O)c2ccccc2)nc(SCc2c(Cl)cccc2Cl)[nH]1`, -0.92%. With `O=C(NNc1cccc(Cl)n1)Nc1ccc(F)cc1`, the inhibition was determined as 9.17%. `CCCCC(=O)N(CCOC)c1nnc(-c2ccc(OC)cc2)s1`: the inhibition was found to be 11.8%. In the case of `CCC(=O)N1c2ccc(S(=O)(=O)N3CCN(CC)CC3)cc2CC1C` (stereo unspecified) it was -2.95%; in that of `Cc1nc2c(=O)oc3ccccc3c2n1-c1ccccc1`, 66.8%; in that of `Cn1c(C(F)(F)F)nc2c(=O)oc3ccccc3c21`, 71.2%. On to `Cc1cc(Cl)c2oc(C(=O)N3CCN(c4cccc(C)n4)CC3)c(C)c2c1`, for which the inhibition was 22.3%. In the case of `O=C(NN=C1CCCC1)c1ccccc1O` it was 8.13%; in that of `CCOC(=O)N1CCC(=NNC(=O)c2cc3ccccc3cc2O)CC1`, 31.9%; in that of `Cc1ccc(Cn2c(=N)n(CC(O)c3ccco3)c3ccccc32)cc1` (stereo unspecified), 18.9%.

As to `N=c1n(Cc2ccccc2)c2ccccc2n1CC(O)c1ccco1` (stereo unspecified), the inhibition was 2.91%. For the compound `CC1CCC/C(=C\Nc2ccc(O)cc2)C1=O` (stereo unspecified), the inhibition was found to be 13.7%.

For `CC1CCC/C(=C\Nc2ccc(C(=O)O)cc2)C1=O` (stereo unspecified), the inhibition was -12.5%. Next, `O=C1c2cccc(OCC(=O)N3CCCc4ccccc43)c2CCN1Cc1cccnc1`: 15.4%; `O=C(NC1CCCCC1)c1cc(-c2cccs2)on1`: 43.1%. For the compound `O=C(NC1CCCC1)c1cc(-c2ccccc2O)on1`, the inhibition is 4.68%. On to `CN(Cc1cccs1)C(=O)COC(=O)CNC(N)=O`, for which the inhibition came out at 2.55%. As to `O=C(c1ccccc1)c1cncc(Br)c1`, the inhibition is 19%. Regarding `CCc1ccc(C(=O)c2cncc(Br)c2)cc1`, the inhibition worked out at 70%. As to `Cc1ccc(C)n1-c1ccc(N2CCOCC2)c([N+](=O)[O-])c1`, the inhibition is -3.61%. In the case of `Cc1nn(C)c(C)c1NC(=S)Nc1ccc(S(=O)(=O)Nc2ncccn2)cc1` it was -12.7%; in that of `CCC/C=C(\CCC)C(NC(=O)CCc1ccccc1)c1ccc(C(F)(F)F)cc1` (stereo unspecified), -8.64%; in that of `Cc1ccc(O)c(C)c1`, -0.5%. Regarding `Cc1cc(C(c2ccc(O)cc2)c2cc(C)c(O)cc2C)c(C)cc1O`, the inhibition came to 19.6%. In the case of `CN(C)CCCn1c(-c2ccccc2)nc(=S)c2c1CCCC2` it was 3.62%.

Take `CN(C)CCN1C(=O)C2C(C(=O)Nc3cc(Cl)cc(Cl)c3)C3C=CC2(O3)C1C(=O)NC1CCCCC1` (stereo unspecified): the inhibition came out at 5.38%.

For the compound `COc1ccc(OCCCC(=O)OCC(=O)Nc2nnc(-c3ccccc3)o2)cc1`, the inhibition stood at 24.6%. Next, `CC(C)c1ccc(OCC(=O)NCCO)cc1`: -10.9%; `Clc1ccccc1N1CCN(Cc2ccc(Br)o2)CC1`: 19.6%; `Cc1ccccc1N1CCN(Cc2ccc(Br)o2)CC1`: 35.5%. `Cc1cccc(N2CCN(Cc3ccc(Br)o3)CC2)c1C`: the inhibition is 51.8%. With `Cc1cccc(N2CCN(Cc3ccoc3)CC2)c1C`, the inhibition came to 11.8%. Turning to `Cc1ccc(CN2CCN(c3ccccc3Cl)CC2)o1`, the inhibition is -0.79%. Next, `Cc1ccccc1N1CCN(Cc2cc3c(cc2[N+](=O)[O-])OCO3)CC1`: 45.5%. For the compound `CCOc1ccc(N=C2SCC(=O)N2CC)cc1`, the inhibition stood at 25.3%. With `O=C(Nc1cccc([N+](=O)[O-])c1)NC1CCS(=O)(=O)C1` (stereo unspecified), the inhibition was -1.42%. Consider `CSc1ccccc1NC(=O)CN(C)CC(=O)Nc1c(F)cccc1F`, for which the inhibition was found to be 6.62%. As for `O=C1c2cccc3cccc(c23)C(=O)N1CCCc1n[nH]c(=S)n1-c1ccccc1`, the inhibition was -14.7%.
